These results are taken from PubChem BioAssay.

Molecules are shown by their SMILES. Activity calls are given as the source filed them.

The subject of test [1] is Human papillomavirus type 1a protein E7 (residues 44-93). As to the kind of experiment: small molecules binding HPV E7 44-93 – biochemical, small-molecule microarray, residues 44-93, 635 nm fluorescence, primary screen (AID 1108).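 Further: E7 fragment applied at 1 µg/mL in TBST for 1 h at 4 C; score combines spot fluorescence with its signal to noise ratio.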 Particulars: fluorescence 635 nm, higher = more signal.
Test [2] is described as follows: hepatitis C replication reporter changes, two-sided – Huh7 cells, luciferase reporter, HCV replication inhibitor project, primary screen (AID 1109).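 Further: huh7 hepatoma cells harbouring a luciferase neomycin HCV replicon reporter; luciferase luminescence as measure of HCV replicon replication; test concentration not given here.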 Particulars: Huh7 HCV replicon luciferase reporter, 48 h; higher = more signal.
The target in test [3] is Left-right determination factor 2 (Homo sapiens) (UniProt O00292). As to the kind of experiment: small molecules binding LEFTY2 protein – biochemical, small-molecule microarray, 635 nm fluorescence scan, primary screen (AID 1110). Particulars: higher = more signal.
The target in test [4] is Calmodulin-1 (Homo sapiens) (UniProt P0DP23). As to the kind of experiment: small molecules binding calmodulin-1 with EGTA – biochemical, small-molecule microarray, Cy5-labelled CALM1, profiling panel (AID 1111).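 Further: labelled calmodulin applied in Tris saline Tween buffer holding calcium plus EGTA and DTT.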 Particulars: Cy5-CALM1 binding fluorescence, higher = more signal.
For test [5] the target is unchanged. As to the kind of experiment: small molecules binding Ca-loaded calmodulin-1 – biochemical, small-molecule microarray, Cy5-labelled CALM1, plus calcium, artefact control for SMM control-protein annotation, profiling panel (AID 1112).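 Further: score merges spot fluorescence with signal to noise from triplicate slides.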 The note with it: Cy5-CALM1 binding fluorescence, higher = more signal.
A short description of test [6]: probe aWnt5a binding to arrayed compounds – biochemical, biotinylated probe, 635/667 nm fluorescence, primary screen (AID 1113).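 Further: score merges 667 nm fluorescence intensity with signal-to-noise per printed feature.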 Particulars: small-molecule microarray, higher = more signal.
A short description of test [7]: probe aShh binding to arrayed compounds – biochemical, biotinylated probe, 635/667 nm fluorescence, primary screen (AID 1114).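 Further: probe is biotin-labelled aShh protein from a stem cell growth factor screen; measures binding of labelled protein to compounds printed on the slide; score merges feature fluorescence at 667 nm with signal-to-noise.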 The note with it: small-molecule microarray, higher = more signal.
Test [8] is described as follows: probe aNog binding to arrayed compounds – biochemical, biotinylated probe, 635/667 nm fluorescence, primary screen (AID 1115).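 Further: probe is biotinylated aNog protein used at 0.15 µg/mL for 1 h at 4 C; z-score combines 667 nm fluorescence of each spot with its signal to noise.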 Particulars: small-molecule microarray, higher = more signal.
The target of test [9] is Torsin-1A-interacting protein 1 (Homo sapiens) (UniProt Q5JTV8). As to the kind of experiment: compound microarray binding of lysate hLAP1 – cell lysate, small-molecule microarray, COS7 lysate, 635/667 nm fluorescence, primary screen (AID 1116). Particulars: 635 nm fluorescence, higher = more signal.
Test [10] has as its target Alpha-bungarotoxin (Bungarus multicinctus) (UniProt P60615). As to the kind of experiment: compounds binding labelled alpha-BTX control protein – biochemical, small-molecule microarray, Alexa647 label, 635/667 nm fluorescence, artefact control for SMM control protein annotation, profiling panel (AID 1117). The note with it: alpha-BTX-A647 binding fluorescence, higher = more signal.

Test [11] deals with Albumin (Bos taurus) (UniProt P02769). As to the kind of experiment: compounds binding labelled BSA control protein – biochemical, small-molecule microarray, Alexa647 label, 635/667 nm fluorescence, artefact control for SMM control protein annotation, profiling panel (AID 1118).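 Further: score merges 667 nm emission intensity and signal-to-noise per printed compound spot.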 The note with it: BSA-A647 binding, fluorescence 635 nm, higher = more signal.
Test [12] is described as follows: probe aXIP binding to arrayed compounds – biochemical, NeuroSMM set, 635/667 nm fluorescence, primary screen (AID 1119).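 Further: probe is the protein aXip251-270 applied at 1 µg/mL to compound-printed slides; binding of probe to printed compounds measured as 667 nm fluorescence plus signal to noise.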 Particulars: small-molecule microarray, higher = more signal, called active from +8 up or from −8 down.
The nature of test [13]: probe aNOTCH3 binding on compound microarray – biochemical, small-molecule microarray, 635/667 nm fluorescence, primary screen (AID 1120).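 Further: probe is a biotin-tagged antibody raised against NOTCH3 rather than NOTCH3 protein; score merges spot fluorescence near 667 nm with spot signal to noise.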 The note with it: higher = more signal.
Test [14] in a line: probe aNOTCH2 binding on compound microarray – biochemical, small-molecule microarray, 635/667 nm fluorescence, primary screen (AID 1121).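 Further: score merges feature fluorescence read at 667 nm with its signal to noise.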 Particulars: higher = more signal.
For test [15], the target named is Carbonic anhydrase 2 (Homo sapiens) (UniProt P00918). As to the kind of experiment: compounds binding carbonic anhydrase 2 – biochemical, small-molecule microarray, Alexa647-labelled CAII, profiling panel (AID 1122). The note with it: CAII-A647 binding fluorescence, higher = more signal.
Test [16] is described as follows: COS7 lysate on small-molecule microarray, probe aHis, 635 nm (AID 1123).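 Further: z-score combines 667nm fluorescence intensity with signal-to-noise per printed compound spot.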 Particulars: COS7 cell lysate, fluorescence, higher = more signal.
Test [17] is described as follows: probe aLAP1 signal on lysate-treated microarray – cell lysate, small-molecule microarray, COS7 lysate, primary screen (AID 1124).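 Further: lysate comes from COS7 cells expressing LAP1 and is applied at 0.3 µg/mL; score merges spot fluorescence near 667 nm with signal-to-noise over triplicate slides.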 Particulars: probe aLAP1, fluorescence, higher = more signal.
Test [18] concerns Sam68 (KHDRBS1). As to the kind of experiment: compounds binding KHDRBS1 protein – biochemical, small-molecule microarray, 635 nm fluorescence, primary screen (AID 1125).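 Further: score merges 667 nm channel intensity with signal to noise over triplicate slides.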 The note with it: higher = more signal.
Test [19] deals with Chordin-like protein 2 (CHRDL2). As to the kind of experiment: compounds binding chordin-like 2 – biochemical, small-molecule microarray, 635 nm fluorescence, primary screen (AID 1126).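 Further: printed compound slides probed with Chrdl2 protein at 4 µg/mL for 1 h at 4 C; score merges 667 nm emission intensity with signal to noise over three replicate slides.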 The note with it: fluorescence 635 nm, higher = more signal.
For test [20], the target named is Concanavalin-A (Canavalia ensiformis) (UniProt P02866). As to the kind of experiment: compounds binding concanavalin A lectin – biochemical, small-molecule microarray, Alexa647 label, 635 nm, artefact control for SMM control protein annotation, primary screen (AID 1127).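 Further: z combines 667 nm emission intensity with signal-to-noise across three replicate slides.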 Particulars: ConA-A647 binding fluorescence, higher = more signal.
Chain of Concanavalin-A (Canavalia ensiformis) (P02866 whole entry, looked up): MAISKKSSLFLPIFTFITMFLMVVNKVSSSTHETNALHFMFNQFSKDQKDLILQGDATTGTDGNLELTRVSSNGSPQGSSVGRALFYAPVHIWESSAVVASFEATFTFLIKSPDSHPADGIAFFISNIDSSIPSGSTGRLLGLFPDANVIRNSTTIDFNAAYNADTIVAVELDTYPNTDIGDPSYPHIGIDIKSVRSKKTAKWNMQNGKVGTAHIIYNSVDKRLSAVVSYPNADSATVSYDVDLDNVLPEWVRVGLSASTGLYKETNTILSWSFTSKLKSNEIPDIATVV

Chain of Alpha-bungarotoxin (Bungarus multicinctus) (P60615 whole entry, looked up): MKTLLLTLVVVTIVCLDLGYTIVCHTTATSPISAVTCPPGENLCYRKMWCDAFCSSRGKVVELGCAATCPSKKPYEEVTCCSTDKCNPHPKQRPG
Chain of Albumin (Bos taurus) (P02769 whole entry, looked up): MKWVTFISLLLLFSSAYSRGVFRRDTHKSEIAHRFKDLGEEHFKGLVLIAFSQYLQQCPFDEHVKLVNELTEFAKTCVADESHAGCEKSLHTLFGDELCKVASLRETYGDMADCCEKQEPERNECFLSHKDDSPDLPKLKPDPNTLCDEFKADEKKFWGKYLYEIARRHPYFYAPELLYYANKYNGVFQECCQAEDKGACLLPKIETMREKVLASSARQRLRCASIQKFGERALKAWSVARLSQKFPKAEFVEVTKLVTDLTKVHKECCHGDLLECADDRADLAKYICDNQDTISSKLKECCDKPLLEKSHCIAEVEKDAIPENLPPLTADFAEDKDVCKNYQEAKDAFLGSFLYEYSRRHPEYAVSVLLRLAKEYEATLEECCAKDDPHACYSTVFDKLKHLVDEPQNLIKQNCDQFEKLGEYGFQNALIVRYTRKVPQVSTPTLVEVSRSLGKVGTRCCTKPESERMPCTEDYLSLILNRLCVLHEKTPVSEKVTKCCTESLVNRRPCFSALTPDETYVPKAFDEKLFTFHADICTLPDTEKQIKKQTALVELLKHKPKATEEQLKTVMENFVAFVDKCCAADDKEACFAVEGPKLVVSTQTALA
Chain of Left-right determination factor 2 (Homo sapiens) (O00292 whole entry, looked up): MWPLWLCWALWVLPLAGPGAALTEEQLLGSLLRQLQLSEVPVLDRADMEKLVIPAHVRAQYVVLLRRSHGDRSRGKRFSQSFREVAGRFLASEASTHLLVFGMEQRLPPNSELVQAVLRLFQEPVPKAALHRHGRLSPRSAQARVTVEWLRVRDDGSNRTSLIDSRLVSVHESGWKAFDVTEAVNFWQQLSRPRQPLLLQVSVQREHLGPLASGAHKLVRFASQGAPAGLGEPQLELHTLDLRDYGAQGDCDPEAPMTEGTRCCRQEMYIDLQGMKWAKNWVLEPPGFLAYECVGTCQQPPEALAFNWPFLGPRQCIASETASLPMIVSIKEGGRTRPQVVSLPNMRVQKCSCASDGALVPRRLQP
Chain of Torsin-1A-interacting protein 1 (Homo sapiens) (Q5JTV8 whole entry, looked up): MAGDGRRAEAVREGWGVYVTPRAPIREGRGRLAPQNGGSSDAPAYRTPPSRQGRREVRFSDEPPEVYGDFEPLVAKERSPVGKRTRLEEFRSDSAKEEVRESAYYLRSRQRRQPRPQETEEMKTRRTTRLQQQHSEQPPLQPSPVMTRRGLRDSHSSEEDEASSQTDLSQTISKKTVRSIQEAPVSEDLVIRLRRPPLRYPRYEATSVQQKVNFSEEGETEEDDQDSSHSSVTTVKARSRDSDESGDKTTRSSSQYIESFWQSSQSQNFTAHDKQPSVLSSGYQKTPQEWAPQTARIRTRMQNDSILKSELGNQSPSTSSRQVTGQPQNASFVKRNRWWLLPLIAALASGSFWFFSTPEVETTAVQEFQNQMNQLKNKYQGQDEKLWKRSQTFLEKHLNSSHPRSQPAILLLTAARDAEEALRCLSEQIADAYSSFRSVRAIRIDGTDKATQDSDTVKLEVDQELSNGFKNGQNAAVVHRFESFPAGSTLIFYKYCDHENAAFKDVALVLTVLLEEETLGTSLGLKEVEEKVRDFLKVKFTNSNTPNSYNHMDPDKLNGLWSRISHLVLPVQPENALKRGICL

`CC1CC/C=C\[C@H]2OC34C=CCN(c5ccc(Cl)cc5)C(=O)[C@H]3N(CCCO)C(=O)[C@]4(C)C2C(=O)O1` (stereo not given in full): the composite z-score in [1] is -0.678; in test [3] it was -1.33; in [4], -0.484; in test [5], 0.456; in test [6] it was -0.124; in [7], -0.0553. Further, the composite z-score in test [8] was -0.0211; in [9], -1.06; in test [10] it was -0.859; in test [11], 0.784; in [13] it was -0.235; in test [14], -0.18. Moreover, the composite z-score in test [15] was 0.931; in [16], -0.42; in [17] it was 0.569; in test [18] it was -0.38; in [19], -1.39; in test [20], -0.749. This compound also gave a z-score in [2] of -1.07. Moreover, the composite Z-score in test [12] was 0.182 (inactive).

`O=C1N(Cc2ccccc2)c2ccccc2[C@H]2OC(c3ccc(OCCCO)cc3)=N[C@@]12Cc1ccccc1`: the composite z-score in [1] was 1.03; in test [3], -0.116; in [4], 0.244; in [5] it was -0.0364; in [6], 0.067; in test [7], 1.06. Besides, the composite z-score is 0.798 in test [8]; 0.498 in test [9]; 1.81 in [10]; -0.465 in test [11]; 0.0271 in test [13]; -0.131 in test [14]. Also, the composite z-score in test [15] stood at 0.606; in test [16] it was 2.42; in [17], 1.1; in test [18] it was 1.3; in [19], 0.41; in test [20], 1.06. In test [2], this compound showed a z-score of -2.48. For the same compound, in [12], the composite Z-score is 1.19 (inactive).

Take `[N-]=[N+]=Nc1ccccc1[C@@H]1OC(c2ccc(OCCCO)cc2)=N[C@]1(Cc1ccccc1)C(N)=O`: the composite z-score in test [1] is 1.06; in [3], -0.391; in test [4], 1.04; in [5] it was 0.719; in test [6], -0.166; in test [7], 0.173. Besides, the composite z-score in test [8] is -0.0956; in test [9], 0.0305; in [10], 0.209; in [11] it was 0.503; in test [13], 0.0694; in test [14], -0.0149. Moreover, the composite z-score in [15] is 0.724; in test [16], 1.07; in test [17], -0.247; in [18] it was 0.495; in test [19], -0.178; in [20], 0.0171. In test [2], the z-score is -0.837. Further, the composite Z-score in test [12] is -0.0189 (inactive).

`COc1ccc(C(O)C2C=CC3C(=O)N(C)C(=O)C3N2Nc2ccc([N+](=O)[O-])cc2[N+](=O)[O-])cc1OCc1ccccc1` (stereo not given): the composite z-score was 1.39 in [1]; -0.0506 in test [3]; 0.211 in test [4]; -0.0482 in [5]; 0.112 in test [6]; 0.28 in [7]. Further, the composite z-score turned out to be 1.38 in test [8]; 0.527 in [9]; 1.5 in test [10]; 0.747 in [11]; 0.583 in test [13]; 0.29 in [14]. The composite z-score in test [15] was 0.633; in [16] it was 2.36; in test [17] it was 0.53; in [18] it was 1.32; in test [19] it was -0.599; in test [20], 0.892. This compound also came in with a z-score in test [2] of 0.714. Besides, the composite Z-score in [12] is -0.213 (inactive).

On to `COCCOC(=O)N1C(=O)[C@@]2(c3cc(C#CC4=CCCCC4)ccc31)[C@H](c1ccccc1OCCO)N1[C@H](c3ccccc3)[C@H](c3ccccc3)OC(=O)[C@H]1[C@@H]2C(N)=O`, for which the composite z-score in test [1] is 1.32; in test [3] it was 0.62; in [4], 0.367; in test [5] it was -0.416; in test [6], -0.0758; in test [7] it was -0.167. Further, the composite z-score is -0.512 in [8]; 0.383 in test [9]; 0.161 in test [10]; -0.0123 in test [11]; 0.0174 in test [13]; -0.0728 in [14]. In addition, the composite z-score in test [15] came to 0.265; in test [16], 1.14; in test [17], 0.561; in test [18], 1.28; in [19] it was 0.492; in [20] it was 1.13. The compound further returned a z-score in test [2] of -3.44. The composite Z-score in test [12] was -0.463 (inactive).
